Measurements as given in PubChem BioAssay (NCATS).
Records with an inconclusive call do not appear. Entries that show only a call come without a potency. Unmarked numbers belong to inactive results. Active and inactive are the calls of the source. Calls come from the whole dose curve; as a rule, active = well fitted curve in the direction sought with a large enough effect; inconclusive = small, poorly fitted or top-dose-only effect, or another doubt; inactive = no such curve, though single readings can be large; an effect the other way counts as inactive or inconclusive.

What was measured:
[1] = target: Rap guanine nucleotide exchange factor 3 (Homo sapiens) (UniProt O95398); experiment: Confirmatory qHTS for agonist of cAMP-regulated guanine nucleotide exchange factor 3 (EPAC1) (AID 1645881);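 note: EPAC1 catalysed release of BODIPY-GDP from Rap1B seen as fluorescence loss; nearly all actives have a fitted effect of over 75% in size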
[2] = target: Rap guanine nucleotide exchange factor 4 (Homo sapiens) (UniProt Q8WZA2); experiment: Confirmatory qHTS for agonist of cAMP-regulated guanine nucleotide exchange factor 4 (EPAC2) (AID 1645884);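 note: nucleotide exchange releases bodipy-GDP from Rap1 and this lowers its fluorescence; nearly all actives have a fitted effect of over 65% in size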
[3] = target: Rap guanine nucleotide exchange factor 4 (Homo sapiens) (UniProt Q8WZA2); experiment: Confirmatory qHTS for antagonist of cAMP-regulated guanine nucleotide exchange factor 4 (EPAC2) (AID 1645885); note: nearly all actives have a fitted effect of over 25% in size; note: potency is the fitted concentration of half-maximal effect
[4] = target: Rap guanine nucleotide exchange factor 3 (Homo sapiens) (UniProt O95398); experiment: Counterscreen qHTS for antagonist of cAMP-regulated guanine nucleotide exchange factor 3 (EPAC1) (AID 1645888);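 note: fluorescence loss as bound BODIPY-GDP is released from Rap1B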
How it was run: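 Measured: fluorescence of BODIPY-GDP bound to Rap1B, which falls as exchange proceeds. Conditions include 50 uM competing GDP, 5 and 30 min reads, and a later cAMP challenge for antagonist detection.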

Rap guanine nucleotide exchange factor 4 (Homo sapiens), sequence (Q8WZA2 whole entry, looked up): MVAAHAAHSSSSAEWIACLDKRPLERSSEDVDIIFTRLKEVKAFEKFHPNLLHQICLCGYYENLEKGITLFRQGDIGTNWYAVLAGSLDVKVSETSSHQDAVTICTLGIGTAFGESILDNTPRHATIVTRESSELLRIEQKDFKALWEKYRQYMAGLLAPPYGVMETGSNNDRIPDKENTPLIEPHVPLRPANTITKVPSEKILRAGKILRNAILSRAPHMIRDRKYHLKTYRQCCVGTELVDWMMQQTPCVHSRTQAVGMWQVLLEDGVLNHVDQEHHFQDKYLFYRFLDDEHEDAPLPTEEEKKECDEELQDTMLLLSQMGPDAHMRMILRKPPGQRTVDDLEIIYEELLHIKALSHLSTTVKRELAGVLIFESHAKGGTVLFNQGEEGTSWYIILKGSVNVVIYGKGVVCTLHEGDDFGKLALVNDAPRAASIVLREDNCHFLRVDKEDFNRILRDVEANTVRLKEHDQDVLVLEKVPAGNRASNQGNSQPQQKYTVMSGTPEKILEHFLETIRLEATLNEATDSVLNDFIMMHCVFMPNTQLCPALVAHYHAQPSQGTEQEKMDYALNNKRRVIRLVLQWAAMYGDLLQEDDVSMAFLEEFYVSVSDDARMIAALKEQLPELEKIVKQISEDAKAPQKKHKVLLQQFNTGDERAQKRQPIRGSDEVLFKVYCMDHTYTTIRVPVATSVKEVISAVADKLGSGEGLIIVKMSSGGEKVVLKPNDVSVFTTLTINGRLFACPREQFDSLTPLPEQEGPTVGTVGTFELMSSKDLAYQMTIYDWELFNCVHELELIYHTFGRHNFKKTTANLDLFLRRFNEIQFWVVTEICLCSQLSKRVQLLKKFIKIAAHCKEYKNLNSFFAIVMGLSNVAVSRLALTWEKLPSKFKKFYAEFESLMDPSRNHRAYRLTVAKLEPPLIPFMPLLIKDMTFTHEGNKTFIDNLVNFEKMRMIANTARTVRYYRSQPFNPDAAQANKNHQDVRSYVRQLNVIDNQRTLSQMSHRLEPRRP
Rap guanine nucleotide exchange factor 3 (Homo sapiens), sequence (O95398 whole entry, looked up): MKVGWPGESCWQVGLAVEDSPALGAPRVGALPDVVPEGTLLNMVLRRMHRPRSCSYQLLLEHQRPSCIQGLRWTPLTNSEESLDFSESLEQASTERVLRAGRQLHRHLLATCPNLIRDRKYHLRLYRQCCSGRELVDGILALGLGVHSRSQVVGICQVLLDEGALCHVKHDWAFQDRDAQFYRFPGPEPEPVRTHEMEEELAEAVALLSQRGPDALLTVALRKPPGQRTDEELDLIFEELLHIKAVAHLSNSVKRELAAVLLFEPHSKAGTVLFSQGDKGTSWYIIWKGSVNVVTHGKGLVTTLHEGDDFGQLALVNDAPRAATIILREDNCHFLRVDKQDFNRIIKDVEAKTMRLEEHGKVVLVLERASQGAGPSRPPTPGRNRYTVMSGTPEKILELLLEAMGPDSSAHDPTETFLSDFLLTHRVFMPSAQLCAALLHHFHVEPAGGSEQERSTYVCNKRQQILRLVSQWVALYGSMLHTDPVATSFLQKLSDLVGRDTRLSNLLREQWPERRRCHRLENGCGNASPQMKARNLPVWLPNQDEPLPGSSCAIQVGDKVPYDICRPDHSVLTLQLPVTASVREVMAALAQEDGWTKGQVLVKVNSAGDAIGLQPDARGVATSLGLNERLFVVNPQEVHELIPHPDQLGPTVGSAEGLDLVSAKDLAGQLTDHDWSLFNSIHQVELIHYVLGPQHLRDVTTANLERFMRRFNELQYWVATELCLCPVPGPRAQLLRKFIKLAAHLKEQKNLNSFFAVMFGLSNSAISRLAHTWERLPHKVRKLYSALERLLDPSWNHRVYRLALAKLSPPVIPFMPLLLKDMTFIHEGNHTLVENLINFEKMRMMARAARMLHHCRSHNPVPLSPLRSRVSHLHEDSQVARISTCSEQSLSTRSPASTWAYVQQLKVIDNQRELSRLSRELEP

Row | Structure (SMILES) | Potency [1] | activation [2] | Potency [3] | activity change, negative = inhibition [4] | Potency [2] | Potency [4] | outcome [3]
1 | CC1=C(C(=O)Nc2ccccc2)C(c2ccc(Cl)cc2)n2c(s/c(=C/c3cccc(OCC(=O)O)c3)c2=O)=N1 (stereo unspecified) | inactive | 3.83% [at 17.1 µM, percent relative to cAMP agonist control] | inactive | -3.62% [at 30.8 µM] | – | – | –
2 | CC(C)Cc1ccc(CN2C(C(C)C)C(=O)N(Cc3cn(CCC4OCCO4)nn3)CCS2(=O)=O)cc1 (stereo unspecified) | inactive | 4.64% [at 17.1 µM, percent relative to cAMP agonist control] | inactive | -13.5% [at 30.8 µM] | – | – | –
3 | Cn1cccc1C(=O)NC(=O)COC(=O)c1ccc(S(C)(=O)=O)c([N+](=O)[O-])c1 | inactive | -3.13% [at 17.1 µM, percent relative to cAMP agonist control] | inactive | -20.5% [at 30.8 µM] | – | – | –
4 | Oc1ccc(-c2nc(-c3ccc(O)c(O)c3)cs2)cc1 | inactive | – | inactive | – | inactive | inactive | –
5 | CCOc1ccccc1NC(=O)CN1C(=O)COc2ccc(S(=O)(=O)NC3CCCC3)cc21 | inactive | – | – | – | inactive | inactive | inactive [at 12.7 µM]
6 | O=c1nc(/C=C/c2cccn2-c2ccc([N+](=O)[O-])cc2)cc(C(F)(F)F)[nH]1 | inactive | – | inactive | – | inactive | inactive | –
7 | COc1ccc(OC)c(C(=O)c2coc3cc(Br)c(O)c(Br)c23)c1 | inactive | – | inactive | – | inactive | inactive | –
8 | O=c1c2ccccc2nc(N/N=C/c2c(O)ccc3ccccc23)n1O | inactive | – | inactive | – | inactive | inactive | –
9 | O=C(CSc1ccc(-c2ccco2)nn1)c1cccc([N+](=O)[O-])c1 | inactive | – | inactive | – | inactive | inactive | –
10 | COc1ccc(Cn2c(-c3ccc(C)cc3)nc3c(c(=O)c4ccccc4n3C)c2=O)cc1 | inactive | -1.59% [at 17.1 µM, percent relative to cAMP agonist control] | inactive | -16.2% [at 30.8 µM] | – | – | –
11 | COc1ccccc1Nc1cc2cc(Br)ccc2c(=O)[nH]1 | inactive | – | inactive | – | inactive | inactive | –
12 | CCOC(=O)c1ccccc1NC(=O)c1c(C)oc2ncnc(N3CCOCC3)c12 | inactive | – | inactive | – | inactive | inactive | –
13 | CSc1ccccc1C(=O)N(C)C(c1ccccc1)c1ccccc1 | inactive | – | 26.9 µM (active) | – | inactive | inactive | –
14 | CCCc1nc(SC2CCCC2)c2c(=O)n(C)c(=O)n(C)c2n1 | inactive | – | inactive | – | inactive | inactive | –
15 | Cc1ccc(-c2nc3ccc(Br)cn3c2Cc2ccccc2)cc1 | inactive | – | inactive | – | inactive | inactive | –
16 | COc1ccc(Cl)cc1NC(=O)c1c(NCc2ccc(C)o2)sc2c1CCCCC2 | inactive | – | inactive | – | inactive | inactive | –
17 | COc1cccc(C(=O)Nc2nnc(-c3ccccc3)s2)c1OC | inactive | – | inactive | – | inactive | inactive | –
18 | CCC1=Nc2cc(C(=O)NCCCOC)ccc2Sc2ccc(Br)cc21 | inactive | – | inactive | – | inactive | inactive | –
19 | Cc1ccc(C)c(-c2ccc(=O)n(C(C)C(=O)Nc3ccccc3C(F)(F)F)n2)c1 (stereo unspecified) | inactive | – | – | – | inactive | inactive | inactive [at 12.7 µM]
20 | C[C@H]1CN([C@@H](C)CO)S(=O)(=O)c2ccc(Br)cc2O[C@@H]1CN(C)Cc1cccc(F)c1 | inactive | 15% [at 17.1 µM, percent relative to cAMP agonist control] | inactive | -8.18% [at 30.8 µM] | – | – | –
21 | COc1cc(/C=C2\SC(=S)N(CCCCC(=O)O)C2=O)ccc1OS(=O)(=O)c1ccc(C)cc1 | inactive | -4.35% [at 17.1 µM, percent relative to cAMP agonist control] | inactive | -18.6% [at 30.8 µM] | – | – | –
22 | O=C(O)c1ccc(/C=C2\COc3ccccc3C2=O)cc1 | inactive | – | 84.9 µM (active) | – | inactive | inactive | –
23 | Cc1cc(/C=C2\C(=N)N3N=C(c4ccco4)SC3=NC2=O)c(C)n1Cc1ccccc1 | inactive | – | inactive | – | inactive | inactive | –
24 | O=C1N(Cc2ccccc2)c2ccccc2C1(O)c1c[nH]c2ccccc12 (stereo unspecified) | inactive | – | inactive | – | inactive | inactive | –
25 | CC(=O)Nc1ccc(N(C(=O)Cn2nnc3ccccc32)C(C(=O)NC2CCCC2)c2ccc(O)c(O)c2)cc1 (stereo unspecified) | inactive | – | 95.3 µM (active) | – | inactive | inactive | –
26 | Cc1cc(C)nc(NS(=O)(=O)c2ccc(NC(=O)CN3C(=O)S/C(=C\c4ccccc4)C3=O)cc2)n1 | inactive | – | inactive | – | inactive | inactive | –
27 | O=[N+]([O-])c1cc(Br)ccc1NS(=O)(=O)c1ccccc1 | inactive | -2.03% [at 17.1 µM, percent relative to cAMP agonist control] | inactive | -16.7% [at 30.8 µM] | – | – | –

Row | Structure (SMILES) | Potency [1] | activation [2] | Potency [3] | activity change, negative = inhibition [4] | Potency [2] | Potency [4] | outcome [3]
28 | Cc1ccc(N(Cc2ccc([N+](=O)[O-])cc2)C(=O)c2ccco2)cc1 | inactive | – | 15.1 µM (active) | – | inactive | inactive | –
29 | Brc1cc2c(cc1CSc1ncccn1)OCO2 | inactive | -6.54% [at 17.1 µM, percent relative to cAMP agonist control] | inactive | -28.4% [at 30.8 µM] | – | – | –
30 | OCCCNc1ncnc2oc(-c3ccccc3)c(-c3ccccc3)c12 | inactive | 0.534% [at 17.1 µM, percent relative to cAMP agonist control] | inactive | -6.04% [at 30.8 µM] | – | – | –
31 | O=C(/C=C/c1ccco1)Nc1nc(-c2ccccn2)cs1 | inactive | – | inactive | – | inactive | inactive | –
32 | CCCc1nc2ccc(C(=O)OC)cn2c1Cc1ccc(C)cc1 | inactive | – | inactive | – | inactive | inactive | –
33 | O=C1c2ccccc2C(=O)C12OC2c1cccc2ccccc12 (stereo unspecified) | inactive | – | inactive | – | inactive | inactive | –
34 | O=C(COc1ccc(Cl)cc1)NC1=NN(c2ccccc2)C(=O)C1 | inactive | – | inactive | – | inactive | inactive | –
35 | COn1c2c(c3c4nonc4ccc31)CCCC2 | inactive | – | inactive | – | inactive | inactive | –
36 | Cc1ccc(NC(=O)CC2S/C(=N/N=C3\CCCc4ccccc43)NC2=O)cc1 (stereo unspecified) | inactive | 0% [at 17.1 µM, percent relative to cAMP agonist control] | inactive | -9.99% [at 30.8 µM] | – | – | –
37 | O=C(CN1C(=O)/C(=C2/SC(=S)N(CCS(=O)(=O)O)C2=O)c2ccccc21)Nc1cccc(C(F)(F)F)c1 | inactive | 2.25% [at 17.1 µM, percent relative to cAMP agonist control] | inactive | -24.5% [at 30.8 µM] | – | – | –
38 | CCCCNC(=O)CN1CCN(c2ncc(NC(=O)c3ccc(Cl)cc3)cc2C(=O)O)CC1 | inactive | – | inactive | – | inactive | inactive | –
39 | Fc1ccccc1C1CC(c2ccco2)=Nc2ccccc2S1 (stereo unspecified) | inactive | 8.88% [at 17.1 µM, percent relative to cAMP agonist control] | inactive | -3.18% [at 30.8 µM] | – | – | –
40 | COc1cc2c(cc1OC)C(c1ccc(Cl)cc1)N(c1ccc(C)c(F)c1)C(=O)C2 (stereo unspecified) | inactive | – | – | – | inactive | inactive | inactive [at 12.7 µM]
41 | Cc1ccn2c(=O)nc(SCC(=O)Nc3ccc4c(c3)OCO4)nc2c1 | inactive | – | inactive | – | inactive | inactive | –
42 | O=C(N/N=C/c1coc2ccc(Cl)cc2c1=O)c1cc(O)cc(O)c1 | inactive | – | inactive | – | inactive | inactive | –
43 | O=C(CSc1nc2ccc(Cl)cc2[nH]1)N1CCN(C(=O)c2ccco2)CC1 | inactive | – | inactive | – | inactive | inactive | –
44 | CCn1c(=O)c2sccc2n2c(CCCC(=O)N3CCN(c4cc(Cl)ccc4C)CC3)nnc12 | inactive | – | inactive | – | inactive | inactive | –
45 | Cc1ccc(-n2c(CCC(=O)O)ccc2-c2cccs2)cc1Cl | inactive | – | – | – | inactive | inactive | inactive [at 12.7 µM]
46 | COC(=O)C1(C)CC1(c1ccccc1)c1ccccc1 (stereo unspecified) | inactive | 12.4% [at 17.1 µM, percent relative to cAMP agonist control] | inactive | 1.55% [at 30.8 µM] | – | – | –
47 | CC(C)C1COC(c2cccn2Cc2ccccc2Cl)=N1 (stereo unspecified) | inactive | 14.2% [at 17.1 µM, percent relative to cAMP agonist control] | inactive | -4.02% [at 30.8 µM] | – | – | –
48 | Cc1[nH]c2ccc(C(=O)OC(C)C(=O)N(C)c3ccccc3)cc2c1C (stereo unspecified) | inactive | – | inactive | – | inactive | inactive | –
49 | COc1ccc(N2Cc3cccc(C(=O)Nc4ccc(C(C)C)cc4)c3C2=O)cc1 | inactive | – | inactive | – | inactive | inactive | –
50 | Cc1cc(N2CCOCC2)ccc1/C=C1/SC(=O)NC1=O | inactive | – | inactive | – | inactive | inactive | –
51 | Oc1ccc(NCc2cccc(OCc3ccccc3)c2)cc1 | inactive | – | inactive | – | inactive | inactive | –
52 | Cc1cc(C)cc(-n2ccnc2SCC(=O)Nc2ccc3c(c2)OCO3)c1 | inactive | – | inactive | – | inactive | inactive | –
53 | COc1cc(NC(=O)c2cccc([N+](=O)[O-])c2)ccc1NC(=O)c1ccco1 | inactive | – | inactive | – | inactive | inactive | –
54 | CCCn1cc(SCC(=O)NCc2ccc3c(c2)OCO3)c2ccccc21 | inactive | 0% [at 17.1 µM, percent relative to cAMP agonist control] | inactive | -3.41% [at 30.8 µM] | – | – | –
